This is one part of a sample in which hits are shown more often than they occur.
Pf Dd2 growth: blocks in vitro growth of P. falciparum Dd2. AID 1347417. P. falciparum Dd2 growth, SYBR Green, 72 h. Potency, µM (highest dose often 28.9 µM), actives largely listed as inhibitors. 120,000 compounds, 4.3% hits; active means well fitted inhibition curve with a large enough effect; further: nearly all actives have a fitted effect of over 65% in size
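Readout: SYBR Green fluorescence, 485 nm excitation, 535 nm emission, after ~16 h lysis at 37C. Before that, Dd2-infected red cells (2.5% hematocrit) grew 72 h with compound, 29 uM top final concentration.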
Of the large screens only hits and unclear results are named; the others gave an inactive call.

COC(=O)c1c(NC(=O)c2cc(OC)c(OC)c(OC)c2Br)sc2c1CCC(C)C2 (configuration not stated)	none
O=C(NCCC1CCN(C(=O)Nc2ccc(F)cc2F)CC1)c1ccsc1	none
COc1ccc(CC(=O)N2C[C@@H](CO)[C@H](c3nc(C)no3)C2)cc1	none
CCOc1ccccc1CN1CCC2(CCN(C(=O)c3cccc(OC)c3)CC2)Oc2ccccc21	none
NCc1ccc(-c2ccccn2)cc1	none
COc1ccc(NC(=O)c2c(NCc3cccs3)sc3c2CCCC3)cc1	Pf Dd2 growth 7.9µM
O=C1CC2CCCC(C1)N2C(=O)c1ccc(F)cc1	none
CC(C)OCCCNC(=O)C1CC(=O)N(c2n[nH]c3ccccc23)C1 (configuration not stated)	none
COc1ccccc1NC(=O)c1c(NC(=O)c2ccccc2F)sc2c1CCC2	none
Cc1nn2c(c1-c1ccccc1C(C)C)N(Cc1ccc(C(=O)O)s1)CCC2	none
CCC(C)NC(=O)C1COC2(CCN(C(=O)c3cccc(F)c3)CC2)N1C(=O)c1cccc(OC)c1 (configuration not stated)	none
COc1ccc(C2Cn3nnc(-c4noc(Cc5ccccc5C)n4)c3CO2)cc1 (configuration not stated)	none
O=C1OCC2=C1C(c1cccs1)NC(=O)N2CC(=O)N1CCCCC1 (configuration not stated)	none
COc1ccc(/C=C/c2nc(C#N)c(NCc3ccc(C)cc3)o2)cc1OC	none
O=C(NCCc1ccc2c(c1)OCO2)[C@H]1CNC[C@H](C(=O)N2CCCC2)C1	none
O=C(NCCc1ccc(F)cc1)C1CCCN1c1nc2ncccc2o1 (configuration not stated)	none
CCOC(=O)c1ccc(N2C(=O)c3[nH]nc(-c4ccc(OC)cc4)c3C2c2ccccc2Cl)cc1 (configuration not stated)	none
CCOC(=O)N1CCC(NC(=O)c2ccccc2C2CCNC2)CC1 (configuration not stated)	none
O=C(NCCOc1ccccc1)c1ccc2c(c1)OCCN(c1ccccc1)C2	none
Cc1noc2c(-c3cccnc3N3CCOCC3)cc(-c3ccccc3)nc12	none
Cn1nc(-c2ccccc2F)c2cc(C(=O)Nc3cc(F)ccc3F)sc21	none
CCNC(=O)c1cccnc1OC1CCN(C(=O)C2CCC2)C1 (configuration not stated)	none
CO[C@H]1[C@H](NC(=O)Cc2cccc(C)c2)c2ccccc2C12CCNCC2	none
CN(Cc1ccccc1C(F)(F)F)CC1CC1	none
COc1cccc(-c2cc3c(=O)n(CCNC(=O)c4cc(Cl)ccc4F)ccn3n2)c1	none
Cc1ccc(C)c(CN2C(=O)c3ccccc3Sc3ccc(C(=O)NCc4ccco4)cc32)c1	Pf Dd2 growth 11.2µM
COCC1CN(C)CC12CCNCC2 (configuration not stated)	none
COCCN(C)C[C@@H]1CN(C(=O)c2cc(C(C)C)oc2C)C[C@@H]1CO	none
CN(C)C[C@@H]1CN(C)C[C@H]1NC(=O)Cc1cccc(Cl)c1	none
Cc1cccc(NC(=O)Nc2ccc(C)n(CC(=O)O)c2=O)c1	none
Cc1cn2nc(C(=O)NCC(C)c3ccccc3)cc2c(N2CCSCC2)n1 (configuration not stated)	none
Cn1ccnc1CN1C(=O)CO[C@H](c2ccc(NC(=O)c3ccnc(Cl)c3)cc2)[C@H]1CO	none
CN(C)CCNC(=O)c1cc2c(n1C)CCN(Cc1ccccc1)C2	Pf Dd2 growth 12.6µM
O=C(N[C@@H]1CN(Cc2ccccn2)CCC[C@H]1O)c1ccc(OCc2ccccc2)cc1	Pf Dd2 growth 2.5µM
OCC1CCCN(c2cc(-c3ccccc3F)nc3ccnn23)C1 (configuration not stated)	none
CCOC(=O)N1CCc2c(sc(NCc3cccs3)c2C(=O)Nc2cc(Cl)ccc2OC)C1	Pf Dd2 growth 8.9µM
CCOc1ccc(NC(=O)Cn2c(C)cc3nc4n(c(=O)c32)CCCC4)cc1	none
Cc1ccc(CNC(=O)C2(C)CCCCC(=O)N2)o1 (configuration not stated)	none
O=C(N[C@@H]1CN(C(=O)c2[nH]nc3c2CCc2ccccc2-3)CC[C@@H]1CO)c1ccccc1	none
CC1CCC2(CC1)NC(=O)N(CC(=O)Nc1ccc(C(F)(F)F)cc1)C2=O (configuration not stated)	none
COc1ccc(C2C(C(=O)Nc3ccccc3)=C(C)Nc3c(C(=O)Nc4ccccc4)cnn32)cc1 (configuration not stated)	Pf Dd2 growth 3.55µM
Cc1ccc(CN2CCN(C(=O)c3ccc4c(c3)C(O)CCCCCN4C)CC2)cc1 (configuration not stated)	Pf Dd2 growth 13µM
O=S(=O)(c1ccccc1Cl)N1CCCC1c1nncn1Cc1ccncc1 (configuration not stated)	none
O=C(c1ccccc1F)N1CCC(n2cc(-c3nc(-c4ccccc4)no3)nn2)CC1	none
COc1ccc(NC(=O)C2Cn3cccc3C(=O)N2C)cc1 (configuration not stated)	none
COC(=O)C1=CN(CC(=O)N2CCN(c3ccccc3)CC2)S(=O)(=O)N=C1C	none
Cc1ncsc1CCC(=O)N(C/C=C/c1ccccc1)CC1CCCO1 (configuration not stated)	none
CN(Cc1cccnc1)C1CCCc2ccccc21 (configuration not stated)	Pf Dd2 growth 5.01µM
O=C(c1ccc(OC(F)F)cc1)N1C[C@H](CO)C[C@H](CN2CCCC2)C1	none
COc1ccc(S(=O)(=O)c2c(Nc3cccc(C)c3C)sc(C(=O)c3ccccc3)c2N)cc1	Pf Dd2 growth 10µM
COC(=O)c1ccc2c(c1)N(Cc1ccc(Cl)cc1)C(=O)c1ccccc1S2	none
O=C(NC1CCCC1)c1ccc2c(c1)N(Cc1ccccc1)C(=O)c1ccccc1S2	none
CCn1ncc(N2CCCC(CC(=O)O)C2)cc1=O (configuration not stated)	none
O=C(Cc1cccnc1)N1CCC(N2CC(OCC3CC3)C23CCCCC3)CC1 (configuration not stated)	Pf Dd2 growth 7.9µM
Cc1ncsc1C(=O)N1CCCC(CCc2ccc(F)cc2F)C1 (configuration not stated)	none
O=C(c1nnn2cc(-c3ccc(F)cc3)[nH]c(=O)c12)N1CCOCC1	none
Cc1ccc2nc(N(Cc3cccnc3)C(=O)c3ccco3)sc2c1	Pf Dd2 growth 10µM
Cc1nnnn1CCC(=O)Nc1nn(C)c2cccc(N3CCOCC3)c12	none
CC(C)(C)OC(=O)N1CCC(c2c(C(=O)N3CCN(c4ncccn4)CC3)cnn2-c2cccc(F)c2)CC1	none
COCC(=O)N(C1CCOCC1)C1CCN(C(=O)c2cc(F)ccc2Cl)CC1	none
CC(C)(C)OC(=O)N1CCC(c2c(C(=O)N3CCOCC3)cnn2-c2ccccc2Cl)CC1	none
Cc1ccc2ncccc2c1Cn1ccnc1-c1cc2n(n1)CCCNC2	none
COc1ccccc1C(=O)N1CCN(Cc2cc(=O)oc3cc(C)ccc23)CC1	none
CC1=NS(=O)(=O)N(C)C=C1C(=O)OCc1nc(-c2ccc(C(F)(F)F)cc2)no1	none
Cc1ccc(CN2CCC(N3CC4CCCN4C3=O)CC2)cc1 (configuration not stated)	none
Cc1ccc(C)c(NC(=O)C(C)N(c2ccccc2)S(C)(=O)=O)c1 (configuration not stated)	none
Cc1cccc(CNCc2ccccc2OCC(O)CN2CCSCC2)c1 (configuration not stated)	Pf Dd2 growth 1.6µM
